Reference: PubChem BioAssay (EPA / NIEHS)
Calls of active or inactive are those of the source. How the source made its calls: active means hit-call score of the fitted dose curve at least 0.9, where 1 is the maximum; inactive means score below 0.9.

assay: ATG_AP_1_CIS: Attagene CIS-FACTORIAL HepG2 Assay for human Activator Protein 1 (AP-1) (AID 2282931); conditions: HepG2 Attagene cis-factorial AP-1 reporter mRNA; actives raise or lower the signal
Method: ATG_CIS is a cell-based, multiplexed-readout assay that uses HepG2, a human liver cell line, with measurements taken at 24 hours after chemical dosing in a 24-well plate.ATG_AP_1_CIS is one of 52 assay component(s) measured or calculated from the ATG_CIS assay. It is designed to make measurements of mRNA induction, a form of inducible reporter, as detected with fluorescence intensity signals by Reverse transcription polymerase chain reaction (RT-PCR) and Capillary electrophoresis technology.Data from the assay component ATG_AP_1_CIS was analyzed into 1 assay endpoint. This assay endpoint, ATG_AP_1_CIS, was analyzed with bidirectional fitting relative to DMSO as the negative control and baseline of activity. Using a type of inducible reporter, measures of mRNA for gain or loss-of-signal activity can be used to understand the reporter gene at the transcription factor-level as they relate to the gene FOS and JUN. Furthermore, this assay endpoint can be referred to as a primary readout, because this assay has produced multiple assay endpoints where this one serves a reporter gene function. To generalize the intended target to other relatable targets, this assay endpoint is annotated to the dna binding intended target family, where the subfamily is basic leucine zipper.
Human liver HepG2 cells are transiently transfected with multiple reporter transcription units (MRTUs) in 6-well plates using FuGene 6 reagent (Roche; 3 ml FuGene/1 mg DNA). The MRTU constructs are regulated by a cis-regulating element (promoter). […] A major difference between the CIS and TRANS system is that in CIS activities of endogenous TFs are measured, whereas the TRANS assay evaluates changes in activities of exogenous, chimeric NR-Gal4 proteins. […] At the end of 24 hour incubation, total RNA was isolated using TriZol reagent (Invitrogen). The isolated RNA is then reverse-transcribed using oligo(dT) primer and Mo-MLV reverse transcriptase (Invitrogen) with DNAse I (Ambion) treatment for 30 min. The one-tenth of the produced cDNA was amplified by PCR using Taq DNA polymerase (Invitrogen) and two reporter sequence-specific primers. The PCR products were fluorescently labeled by primer extension with 6-arboxyfluorescein (6-FAM) 5'-labeled reporter sequence-specific primer (2 min at 95 C, 20 s at 68 C and 10 min at 72 C) and these products were digested with 5U of HpaI (New England Biolabs) for 2h at 37 C. The fragments were purified using Qiaquick PCR columns (Qiagen), analyzed on an ABI 3130xL genetic analyzer (Applied Biosystems) with peak positions identified by using a set of X-rhodamine (ROX)-labeled MapMarker1000 molecular weight standards (BioVentures). The raw capillary electrophoresis data was processed using Attagraph software (Attagene).

Row | Structure (SMILES) | outcome | AC50
1 | OC(c1ccc(Cl)cc1)(c1ccc(Cl)cc1)C(Cl)(Cl)Cl | inactive | –
2 | Cc1c(COC(=O)[C@@H]2[C@H](/C=C(\Cl)C(F)(F)F)C2(C)C)cccc1-c1ccccc1 | inactive | –
3 | O=C1C2CC=CCC2C(=O)N1SC(Cl)(Cl)Cl (stereo not given) | inactive | –
4 | CCN(CC)c1nc(C)cc(OP(=S)(OC)OC)n1 | inactive | –
5 | COc1cc(Cl)c(OC)cc1Cl | inactive | –
6 | CCCN(CC)CC1COC2(CCC(C(C)(C)C)CC2)O1 (stereo not given) | – | 19.7 µM (active)
7 | CSC(=O)c1c(C(F)F)nc(C(F)(F)F)c(C(=O)SC)c1CC(C)C | inactive | –
8 | CCOc1cc(C(C)(C)C)ccc1C1COC(c2c(F)cccc2F)=N1 (stereo not given) | inactive | –
9 | CC(C)C1(C)N=C(c2ncccc2C(=O)O)NC1=O (stereo not given) | inactive | –
10 | COP(=S)(OC)SCn1nnc2ccccc2c1=O | – | 76.6 µM (active)
11 | Clc1nc(Cl)nc(Nc2ccccc2Cl)n1 | – | 50 µM (active)
12 | CC(C)N1C(=O)N(c2ccccc2)CSC1=NC(C)(C)C | inactive | –
13 | CS(=O)(=O)c1ccc(C(=O)C2C(=O)CCCC2=O)c([N+](=O)[O-])c1 | inactive | –
14 | COc1ccc(-c2ccccc2)cc1NNC(=O)OC(C)C | – | 14.7 µM (active)
15 | O=P(O)(O)CCCl | inactive | –
16 | CCN(CC)C(=O)C(C)Oc1cccc2ccccc12 (stereo not given) | inactive | –
17 | Cn1c(-c2ccccc2)cc(-c2ccccc2)[n+]1C | inactive | –
18 | CC(C)=CC1C(C(=O)OCc2coc(Cc3ccccc3)c2)C1(C)C (stereo not given) | – | 14.3 µM (active)
19 | CC1(C)C(C=C(Cl)Cl)C1C(=O)OC(C#N)c1cccc(Oc2ccccc2)c1 (stereo not given) | inactive | –
20 | CCOc1nc(F)cc2nc(S(=O)(=O)Nc3c(Cl)cccc3Cl)nn12 | inactive | –

Row | Structure (SMILES) | outcome | AC50
21 | CCOC(=O)C(C)OC(=O)c1cc(Oc2ccc(C(F)(F)F)cc2Cl)ccc1[N+](=O)[O-] (stereo not given) | inactive | –
22 | C=C(C)CN(CC)c1c([N+](=O)[O-])cc(C(F)(F)F)cc1[N+](=O)[O-] | inactive | –
23 | CCCCC(O)(Cn1cncn1)c1ccc(Cl)cc1Cl (stereo not given) | – | 50 µM (active)
24 | CCNC(=O)NC(=O)C(C#N)=NOC | inactive | –
25 | CC(C)NC(=O)N1CC(=O)N(c2cc(Cl)cc(Cl)c2)C1=O | inactive | –
26 | CS(=O)(=O)c1cc(C(F)(F)F)ccc1C(=O)c1cnoc1C1CC1 | – | 78.7 µM (active)
27 | CCOP(=O)(OCC)Oc1nc(Cl)c(Cl)cc1Cl | inactive | –
28 | N#CN=C1SCCN1Cc1ccc(Cl)nc1 | inactive | –
29 | CN=C=S | – | 13.5 µM (active)
30 | Cc1nc(N(C)C)nc(OC(=O)N(C)C)c1C | inactive | –
31 | COP(=S)(OC)Oc1ccc([N+](=O)[O-])c(C)c1 | – | 68 µM (active)
32 | COC(=O)N(C(=O)N1CO[C@@]2(C(=O)OC)Cc3cc(Cl)ccc3C2=N1)c1ccc(OC(F)(F)F)cc1 | – | 4.67 µM (active)
33 | Cc1ccc(N=CN(C)C=Nc2ccc(C)cc2C)c(C)c1 | inactive | –
34 | CCCCOCN(C(=O)CCl)c1c(CC)cccc1CC | inactive | –
35 | CCOP(=S)(OCC)Oc1nc(Cl)n(C(C)C)n1 | inactive | –
36 | COC(=O)NC(=S)Nc1ccccc1NC(=S)NC(=O)OC | inactive | –
37 | CCCC(=NOCC)C1=C(O)CC(CC(C)SCC)CC1=O (stereo not given) | inactive | –
38 | Cc1cc(C)nc(Nc2ccccc2)n1 | – | 30.4 µM (active)
39 | COc1cc(OC)nc(NC(=O)NS(=O)(=O)c2ncccc2OCC(F)(F)F)n1 | inactive | –
40 | CC(C)Oc1cccc(NC(=O)c2ccccc2C(F)(F)F)c1 | inactive | –
